Several values for one entry are separate records, joined by “and”; a condition that tells them apart may be missing. Identical values can stand only once. Compounds without any hit were thinned out: in the full panel of roughly 83,000, 20% have a hit.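 Testing used 96-well plates and a 48-hour single-concentration exposure. Example: -40 means 40% of the starting cells died.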 Activity calls are given as the source filed them. The calls were made as follows: active = growth percent below 10; inactive = the rest.
Key:
Test in all cases: NCI-60 one-dose screen, 48 h (100 = growth as untreated, 0 = no growth, -100 = all killed)
[1] = system: HCT-15 colon; conditions: 10 µM
[2] = system: HT29 colon
[3] = system: SNB-75 CNS
[4] = system: U251 CNS
[5] = system: PC-3 prostate
[6] = system: SK-MEL-5 melanoma
[7] = system: LOX IMVI melanoma
[8] = system: SK-MEL-28 melanoma
[9] = system: SK-MEL-2 melanoma
[10] = system: UO-31 renal
[11] = system: TK-10 renal
[12] = system: ACHN renal
[13] = system: CAKI-1 renal
[14] = system: MOLT-4 leukemia
[15] = system: SNB-19 CNS
[16] = system: UACC-62 melanoma
[17] = system: EKVX NSCLC; conditions: 10 µM
[18] = system: SN12C renal
[19] = system: A498 renal; conditions: 10 µM
[20] = system: CCRF-CEM leukemia

Measured: growth

CCCCCC(C)c1ccc(O)c(C)c1 (configuration not stated)
inactive: [1] 103% | [2]; 10 µM 103% | [3]; 10 µM 92.1% | [4]; 10 µM unless noted 107% | [5]; 10 µM 103% | [6]; 10 µM unless noted 104% | [7]; 10 µM unless noted 98% | [8]; 10 µM 111% | [9]; 10 µM 104% | [10]; 10 µM 83.5% | [11]; 10 µM 107% | [12]; 10 µM 101% | [13]; 10 µM 103% | [14]; 10 µM 93%

O=C(C(=Cc1ccccc1)C(=O)c1ccccc1)c1ccccc1
-56.4% (active) and 77.5% (inactive): [7]; 10 µM unless noted
inactive: [2]; 10 µM 47.1% and 91.2% | [3]; 10 µM 69.7% and 81.4% | [15]; 10 µM 46.9% and 92.4% | [4]; 10 µM unless noted 86.2% | [5]; 10 µM 48.3% and 77.7% | [6]; 10 µM unless noted 66.6% and 94.4% | [16]; 10 µM 48.8% and 66.7% | [8]; 10 µM 60.4% and 105% | [9]; 10 µM 90% and 83.2% | [17] 79.2% and 103% | [18]; 10 µM 78.6% and 82.7% | [10]; 10 µM 60.9% and 87.8% | [11]; 10 µM 124% and 87.7% | [12]; 10 µM 62.3% and 85.8% | [13]; 10 µM 84.5% and 86.8% | [19] 72.2% and 88.6% | [20]; 10 µM 10.8% and 81.8% | [14]; 10 µM 10.6% and 85.4%

CN1CCN(CCCN2c3ccccc3Sc3ccc(C(F)(F)F)cc32)CC1
active: [2]; 10 µM 5.41% | [8]; 10 µM -45.4%
inactive: [1] 29.3% | [3]; 10 µM 52.5% | [15]; 10 µM 73.8% | [4]; 10 µM unless noted 27.9% | [5]; 10 µM 39.8% | [6]; 10 µM unless noted 24.5% | [7]; 10 µM unless noted 15.3% | [9]; 10 µM 88.1% | [18]; 10 µM 57% | [10]; 10 µM 35.1% | [11]; 10 µM 66% | [12]; 10 µM 46.6% | [13]; 10 µM 34% | [20]; 10 µM 50.2% | [14]; 10 µM 37.6%

CCCCCCCCCCCCCCCCCCOCC(COP(=O)([O-])OCC[N+](C)(C)C)OC (configuration not stated)
inactive: [1] 61% | [2]; 10 µM 37.7% | [3]; 10 µM 84.4% | [15]; 10 µM 80.8% | [4]; 10 µM unless noted 72.4% | [5]; 10 µM 29.5% | [6]; 10 µM unless noted 62.5% | [16]; 10 µM 73.3% | [7]; 10 µM unless noted 84.6% | [9]; 10 µM 101% | [18]; 10 µM 89.7% | [10]; 10 µM 94.9% | [11]; 10 µM 64% | [12]; 10 µM 93.7% | [13]; 10 µM 69% | [20]; 10 µM 63.9% | [14]; 10 µM 89.4%

COc1cccc2c1C(=O)c1c(O)c3c(c(O)c1C2=O)C[C@@](O)(C(=O)CO)C[C@@H]3OC1CC(N)C(O)C(C)O1 (some centres not stated)
inactive: [2]; 0.0025 µM 93.2% | [2]; 1 µM 40.7% | [2]; 2.5 µM 55% | [3]; 0.0025 µM 98% | [3]; 1 µM 33% | [15]; 0.0025 µM 92.5% | [15]; 1 µM 21.1% | [15]; 2.5 µM 35.6% | [4]; 0.0025 µM 83.6% | [4]; 2.5 µM 16.4% | [5]; 0.0025 µM 100% | [5]; 1 µM 54.7% | [6]; 0.0025 µM 93.2% | [16]; 0.0025 µM 97.5% | [16]; 1 µM 14.8% | [7]; 0.0025 µM 81.7% | [8]; 0.0025 µM 93.7% | [8]; 1 µM 65.7% | [8]; 2.5 µM 70.7% | [9]; 0.0025 µM 112% | [9]; 1 µM 31.3% | [9]; 2.5 µM 75.1% | [18]; 0.0025 µM 104% | [18]; 10 µM 12% | [10]; 0.0025 µM 87.1% | [10]; 1 µM 61.3% | [10]; 2.5 µM 67.3% | [11]; 1 µM 63.3% | [11]; 2.5 µM 57.7% | [11]; 10 µM 25.4% | [12]; 0.0025 µM 102% | [12]; 1 µM 19.6% | [12]; 2.5 µM 35.6% | [13]; 1 µM 45% | [13]; 2.5 µM 17.6% | [20]; 0.0025 µM 104% | [20]; 1 µM 26.8% | [20]; 2.5 µM 53.3% | [14]; 0.0025 µM 94.5%
active: [2]; 10 µM 4.69% | [3]; 2.5 µM 7.99% | [3]; 10 µM -61.7% | [15]; 10 µM -0.904% | [4]; 10 µM 9.22% | [5]; 10 µM 1.27% | [6]; 10 µM -85.1% | [16]; 10 µM -60% | [7]; 1 µM 8.33% | [7]; 10 µM 5.68% | [8]; 10 µM -17% | [9]; 10 µM -28.5% | [18]; 1 µM -4.11% | [18]; 2.5 µM 2.46% | [10]; 10 µM 4.05% | [12]; 10 µM -13.8% | [13]; 10 µM -28.9% | [20]; 10 µM -11.8% | [14]; 1 µM 5.51% | [14]; 2.5 µM -21.6% | [14]; 10 µM -12%
